According to ChEMBL document CHEMBL3433997, “St. Jude Leishmania screening dataset” (2016):

Target: Glucose transporter (Leishmania mexicana) (UniProt O61059)
Test: ST_JUDE_LEISH: Cytotoxicity at 2uM final concentration against transgenic Leishmania Mexicana promastigotes LmGT2 that are glucose transport deficient and complemented with the L. Mexicana glucose transporter 2. Activity is measured by DNA content using SYBR green in vitro
Assay type: functional

SMILES | inhibition [%]
COc1ccc2[nH]c(C)cc(=NN=Cc3cccc(F)c3)c2c1 | 2.61
Cc1ccc(C(=O)N2CCN(Cc3nccs3)CC2)cc1 | -0.27
O=c1cc(NCCCNCc2[nH]c3cc(Cl)ccc3c2Cl)[nH]c2ccccc12 | 4.15
CS(=O)(=O)NCCCNCc1ccc(-c2cccc(-c3nc4cc(C(F)(F)F)ccc4[nH]3)c2)cc1 | 5.43
Cc1n[nH]c2ccc(-c3cc(OC[C@@H](N)Cc4ccccc4)cnc3-c3cc4ccccc4s3)cc12 | 2.02
O=C(/C=C/c1ccccc1O)N1CCC(CCN2CCC(c3c[nH]c4ccccc34)CC2)CC1 | -2.57
Cc1cc(N(C)C)nc(Nc2ccc(NC(=O)c3ccccc3Cl)cc2)n1 | -4.81
N#Cc1cccc(C(=O)NC2CCN(c3ccnc(Nc4ccc(F)cc4)n3)C2)c1 (stereo not given) | 0.63
CCCCCCn1c2c(c(=N)c3c1CCC3)CCCC2 | 66.2
CCn1cc(C=C2Oc3c(ccc(O)c3CN3CCCCC3C)C2=O)c2ccccc21 (stereo not given) | 3.81
COc1ccc(C=NNc2nc3ccccc3[nH]2)cc1O | 1.86
CC(CN(C)C)C(=O)Nc1ccc(-c2ccc(-c3nc4ccccc4[nH]3)cc2)cc1 (stereo not given) | 5.36
O=C(Nc1ccc(-c2cccc(-c3nc4cc(C(F)(F)F)ccc4[nH]3)c2)cc1)Nc1ccc(Cl)c(Cl)c1 | 13
CCCCCCCC1CC(CC(=O)Nc2ccnc3ccc(OC)cc23)CN1 (stereo not given) | 0.67
CN1CCCN(Cc2cccc(-c3cccc(NS(=O)(=O)c4cccc5cccnc45)c3)c2)CC1 | 2.53
O=C(NC1c2ccccc2Oc2ccccc21)c1ccccc1O | -0.01
CCOc1cc(C(=O)NCc2cccc(C(F)(F)F)c2)ccc1-c1nc2cc(Cl)ccc2[nH]1 | 1.82
COc1ccc2nc(C)cc(Nc3ccc(Oc4ccc(Cl)cc4)c(Cl)c3)c2c1 | 2.63
Cc1cc(N/N=C/c2ccccc2[N+](=O)[O-])c2cc(F)ccc2n1 | 0.94
O=C(NCCc1cccc(Cl)c1Cl)c1ccc(N2CCN(c3ccncc3)CC2)nc1 | 21.8

SMILES | inhibition [%]
CCOc1cc(Cc2cnc(N)nc2N)cc(Br)c1OC | 2.29
CNCc1cccc(-c2ccc3ccnc(N)c3c2)c1 | 7.76
Oc1ccc(Nc2nc(NCc3ccco3)c3ccccc3n2)cc1 | 10.9
O=C(Nc1ccc(N2CCN(C(=O)/C=C/c3ccccc3)CC2)c(Cl)c1)c1ccc([N+](=O)[O-])o1 | 13.7
CC(Oc1ccc(Cl)cc1)C(=O)Nc1cc(C(F)(F)F)ccc1N1CCOCC1 (stereo not given) | 6.86
CC(=O)Nc1ccc(CN(Cc2ccc(F)cc2)Cc2cccc(Oc3ccccc3)c2)cc1 | 0.56
Cc1ccc(NC(=O)NC2CCN(c3ccnc4ccccc34)C2)cc1 (stereo not given) | 7.34
CCNc1cc(C(=O)N[C@@H](Cc2ccccc2)[C@H](O)CNC2CCC(C)(C)CC2)cc(N2CCCCS2(=O)=O)c1 | 1.22
CNC(=O)c1ccccc1Nc1nc(Nc2ccc(C(=O)O)cc2)ncc1Cl | 1.39
Cc1cccc2nc(-c3cccc(-c4cccc(C(=O)NCc5nccn5C)c4)c3)[nH]c12 | 10.2
C=C(NC(=O)c1cc(C)cc(C)c1)C(=O)OC | 0.67
CC(=O)Nc1ccc(CN2CCC(NC(=O)c3cc(-c4ccc(N(C)C)cc4)cs3)C2)cc1 (stereo not given) | 4.39
c1ccc(N2CCN(c3cc(-c4cccnc4)nc(-c4ccncc4)n3)CC2)nc1 | 0.92
Oc1cc(-c2nc(C3(CNCc4ccc(Cl)cc4)CCCCC3)[nH]c2-c2ccncc2)ccc1Cl | 5.4
O=C(Nc1cccc(-c2cccc(-c3nc4ccccc4[nH]3)c2)c1)c1csnn1 | 1.92
CCCNCc1ccc(-c2ccc(CN(CCOC)C(=O)c3ccco3)cc2)nc1 | 2.77
CC(C)c1cc2c(cc1O)C(Cc1ccccc1Cl)N(C)CC2 (stereo not given) | 0.89
Cc1cccc2nc(-c3cccc(-c4ccc(NC(=O)CN5CCN(C)CC5)cc4)c3)[nH]c12 | 0.62
CC(C)(C)c1ccc(CN2CCCCC(NC(=O)c3cc(-c4ccccc4F)cs3)C2)cc1 (stereo not given) | 0
CCNc1cc(C(=O)N[C@@H](Cc2ccccc2)[C@H](O)CNC23CC4CC(CC(C4)C2)C3)cc(N2CCCCS2(=O)=O)c1 | -0.1
